Molecules are shown by their SMILES.

The assay deals with AMP-activated protein kinase, AMPK (Homo sapiens) (UniProt P54646+O43741+P54619+Q9UGJ0+Q9Y478+Q13131+Q9UGI9). Description: AMP-dependent Kinase enzyme assay. An in vitro enzyme assay that detects ADP turnover that is directly proportional to AMPK activity. This uses naive AMPK that is activated during the assay with MK-8722. It counts as functional. More on the design: scale not given: direction of the effect not stated beside the values. The note with it: 30 µM.
With `O=C(Cn1ccc2ncccc2c1=O)N1CCSCC1`, the Percent Effect is -4.34%.
For `OC[C@@H]1CCCN1Cc1cn(C2CCN(C3CCCC3)CC2)nn1`, the Percent Effect is -1.95%.
With `Cc1cc(C)nc(N2CC[C@H](Oc3ccccc3F)[C@@H](O)CC2)n1` the figure was 21.5%; with `Cn1cc(CN2CCOC(c3cccc(-c4cncnc4)n3)C2)cn1` (centres undefined), 11.3%; with `COc1ncccc1CNCc1cnc(N2CCOCC2)nc1`, -1.53%.
The figure for `CN(Cc1cc(Br)cn1C)C(=O)Cc1cccnc1` is -10.2%; for `CC(C)CN1CCC(NC(=O)N(C)Cc2csc3ccccc23)CC1` it is 0.225%; for `Cc1nc(NC(=O)c2c3c(nn2C2CCS(=O)(=O)C2)CCC3)sc1C` (centres undefined) it is -4%.
As for `Cc1nc(N)cc(C2(C)CCCNC2)n1` (centres undefined), the Percent Effect stood at 14.2%.
With `Cc1nc(CN(C)S(=O)(=O)c2ccc(F)cc2Br)no1` the figure was 1.76%; with `Cc1noc(C)c1C(=O)N[C@@H]1CCC[C@@H](Oc2ccccc2)[C@@H]1O`, 19.1%.
With `NC(=O)CN1CCC(C(=O)NCC(O)c2cccc(F)c2)CC1` (centres undefined) the figure was -5.48%; with `COCCN1C[C@H]2CC[C@@H]1CN(C(=O)CCc1n[nH]c(C)c1C)C2`, -0.161%.
Turning to `C1=C(CNC2CCc3ncnn3C2)COc2ccccc21` (centres undefined), the Percent Effect was found to be 10.9%.
With `CN1CCCC(CCC(=O)NCCc2nnc(N)s2)C1` (centres undefined) the figure was -1.67%; with `CC(O)C1CCN(C(=O)CCOc2ccccc2F)CC1` (centres undefined), 4.43%.
The figure for `O=C(NCc1cccnc1N1CCCCC1)c1ccc2[nH]nnc2c1` is -9.59%; for `CCNC(=O)[C@@H]1C[C@@H](N)CN1C(=O)c1[nH]c2ccccc2c1CC` it is 13.5%.
The figure for `CC(C)Oc1ccccc1CNC(=O)N(C)CC(F)F` is 1.53%.

Values taken from ChEMBL document CHEMBL3988442, “University of Dundee, Small-Polar-MMV Screening Library” (2021).
